# Hit rate of the full screen: of about 13,000 compounds, about 3,200 (25%) showed an effect of 50% or more. The list shows a part of the results.
# Test system: P. falciparum stage V gametocytes
# Design: BacTiter-Glo ATP luminescence viability of purified stage V gametocytes in 384-well plates, per cent inhibition versus DMSO
# Conditions: 48 h, 5 µM; inhibitor
row,SMILES,% Inhibition [%]
1,Cc1cc(OCCCN2CCN(CCN3CCOCC3)CC2)ccc1NC(=O)COc1ccc(Cl)cc1C(=O)c1cc(Cl)cc(C#N)c1 [TCMDC-135999],30.59
2,Cn1nccc1C(=O)NCCNCc1cccc(-c2cccc(-c3nc4cc(C(F)(F)F)ccc4[nH]3)c2)c1.O=C(O)C(F)(F)F [TCMDC-133008],12.04
3,O=c1cc(NC[C@H]2CCC[C@@H]2NC2CCCc3c2[nH]c2ccccc32)[nH]c2ccccc12 (stereo partly drawn) [TCMDC-139785],10.53
4,CCCCCCN1CCN(Cc2cccc(NC(=O)c3cccc(OCC)c3)c2)CC1 [TCMDC-134614],-30.42
5,CN1CC=C(c2c[nH]c3ccc(-c4ccccc4)cc23)CC1 [TCMDC-138962],-5.151
6,CNC(=O)c1cnc(Nc2ccc3[nH]c(=O)[nH]c3c2)nc1Nc1cccc(OC(C)C)c1 [TCMDC-141390],-16.36
7,O=C(/C=C/c1ccsc1)NC1CCC(CN2CCC(c3c[nH]c4ccccc34)CC2)CC1 (stereo not shown) [TCMDC-140294],-21.49
8,COC(=O)[C@@H](NC(=O)[C@H](CC(C)C)Nc1ccc(C#N)c2ccccc12)c1ccc(O)cc1 [TCMDC-136622],62.67
9,COC(=O)c1cccc(CNCc2cccc(-c3cccc(-c4nc5cc(C(F)(F)F)ccc5[nH]4)c3)c2)c1.O=C(O)C(F)(F)F [TCMDC-132949],2.495
10,COc1c(C2CCN(CCCCNC(=O)c3ccc(-c4ccc(Cl)cc4)c(OCC(N)=O)c3)CC2)ccc2c1CCCC2 [TCMDC-134373],13.03
11,COc1ccc(CCNc2nc(SCc3ccccc3Cl)nc3ccccc23)cc1OC [TCMDC-125569],33.86
12,CC1(C)CCCC(=Cc2ccc(Br)cc2)C1(O)Cn1ccnc1 (stereo not drawn) [TCMDC-125214],19.91
13,O=C(NCCCN1CCCC1=O)NCc1ccccc1 [TCMDC-123844],3.062
14,Cc1cc(N2CCN(C)CC2)nc2ccc(NC(=O)Cc3cccc(C(F)(F)F)c3)cc12 [TCMDC-123590],92.11
15,CN(CCCNCc1cccc2ccccc12)CCCNCc1cccc2ccccc12 [TCMDC-137905],108.9
16,COc1cc(C(=O)N2CCC(CCN3CCC4(CC3)CN(S(C)(=O)=O)c3ccccc34)CC2Cc2ccc(Cl)c(Cl)c2)cc(OC)c1OC (stereo not drawn) [TCMDC-141627],50.03
17,Fc1ccc2nc(-c3ccc(-c4ccc(CNCc5ccccc5)cc4)cc3)[nH]c2c1 [TCMDC-132706],-8.739
18,COc1ccc(-c2cccc(NC(=O)c3cccc(C#N)c3)c2)cc1CN(C)CCO [TCMDC-132625],94.55
19,CS(=O)(=O)c1ccc2c(c1)CCN(CCC1CCC(NC(=O)C(=Cc3ccc(Cl)cc3Cl)c3ccc(-c4ccccc4)cc3)CC1)CC2 (stereo not shown) [TCMDC-141426],-11.75
20,O=C(N[C@H]1CCN(Cc2ccc(OCCN3CCNCC3)c(Br)c2)C1)c1ccc(Cl)c(Cl)c1 [TCMDC-140284],61.32
21,CCCCc1ccc(NC(=O)Nc2ccc3c(c2)CCNCC3)cc1 [TCMDC-141500],0.2373
22,Cc1ccn2cc(-c3ccc(NC(=O)c4ccc(Br)o4)cc3)nc2c1 [TCMDC-124517],106.8
23,Cn1cnc(CCNC(=O)c2ccc(-c3cccc(-c4nc5cc(F)ccc5[nH]4)c3)cc2)c1 [TCMDC-132497],-1.156

row,SMILES,% Inhibition [%]
1,CN(c1ccnc(Nc2ccc(CS(C)(=O)=O)cc2)n1)C1CCN(Cc2ccccc2)CC1 [TCMDC-134396],-3.005
2,C=C[C@]1(C)C[C@@H](OC(=O)c2cncn(COC)c2=O)[C@]2(C)[C@H](C)CC[C@]3(CCC(=O)[C@H]32)[C@@H](C)[C@@H]1O [TCMDC-141314],6.014
3,CN1CCN(Cc2ccc(-c3ccc4c(Nc5ccc(Oc6ccccn6)cc5)ccnc4c3)o2)CC1 [TCMDC-138420],73.84
4,CCOc1c(CNCCCNc2nc3ccccc3[nH]2)cc(Br)cc1OC [TCMDC-140089],52.36
5,COc1cc(NC(=O)c2nn(CCCN3CCC4(CC3)C(=O)NCN4c3ccccc3)cc2-c2ccc(Cl)c(Cl)c2)cc(OC)c1OC [TCMDC-141726],-40.66
6,N#Cc1ccc(CN2CCC(Oc3ccc(NC(=O)c4ccco4)cc3Cl)C2)cc1 (stereo not shown) [TCMDC-133963],28.15
7,CCOC(=O)c1ccc(NC(=O)Nc2cccc(-c3ccc(-c4nc5ccccc5[nH]4)cc3)c2)cc1 [TCMDC-133266],-19.34
8,CC(C)Cc1c(O)nc(SCCN2CCOCC2)[nH]c1=O [TCMDC-125767],17.13
9,COc1cc2nc(NCC3CCN(C(=O)c4ccc(-c5ccc(C(=O)N(C)C)cc5C)cc4)CC3)nc(N)c2cc1OC [TCMDC-138182],-26.73
10,Cc1ccc2nc(C)cc(NN=CC=Cc3ccccc3)c2c1 [TCMDC-123974],-10.18
11,c1ccc2c(c1)CN(Cc1cc3ccccc3[nH]1)CC1(CCN(Cc3c[nH]c4cnccc34)CC1)O2 [TCMDC-133376],66.92
12,CC(C)CCNC(=O)C1Cc2c([nH]c3cc(Cl)ccc23)C2(CCN(CCc3ccccc3)CC2)N1 (stereo not shown) [TCMDC-141294],25.11
13,c1cncc(Oc2ccc(Nc3ccnc4cc(-c5cccc(CNCCN6CCOCC6)c5)ccc34)cc2)c1 [TCMDC-138492],84.98
14,CC1CCCN(Cc2c(O)ccc3c(=O)c(-c4nc5ccccc5s4)c(N)oc23)C1 (stereo not drawn) [TCMDC-124468],-5.264
15,NOCCCOc1ccccc1 [TCMDC-123474],-11.28
16,CCCCc1ccc(NC(=O)Nc2cccc(CCNCc3ccccc3)c2)cc1 [TCMDC-141911],-36.83
17,Cc1ccc(Cc2c(C)nc3nc(N)nc(N)c3c2C)cc1 [TCMDC-137657],-7.172
18,CCCc1cc(OC)c(C[C@@H]2c3cc(O)c(Cl)cc3CCN2C)cc1OC [TCMDC-138128],-6.481
19,Cn1ncc2ccc(Nc3nccc(-c4ccc5c(c4)c(N)nn5C)n3)cc21 [TCMDC-137049],80.69
20,c1cc(CNCC2CCCO2)cc(-c2csc(-c3nc4ccccc4[nH]3)c2)c1 (stereo not drawn) [TCMDC-133108],-15.46
21,COc1ccc(C2CC(=O)C3=C(C2)NC(C)=C(C(=O)OC2CCCC2)C3c2cccc(O)c2)cc1OC (stereo not shown) [TCMDC-125638],22.13
22,Cc1cc(C)c(S(=O)(=O)N2CCCCC(c3cccc(C(F)(F)F)c3)=N2)c(C)c1 [TCMDC-134550],-57.26
23,CCCC1(NC[C@@H](O)[C@H](Cc2ccccc2)NC(=O)c2cc(NCC)cc(N3CCCCS3(=O)=O)c2)CCCC1 [TCMDC-135261],38.92

# Source: paper PMC4552634, “A New Set of Chemical Starting Points with Plasmodium falciparum Transmission-Blocking Potential for Antimalarial Drug Discovery” (PLoS ONE, 2015)
